About 83,000 compounds went through this panel and 20% of them were active in at least one assay; those are over-represented in the sample as a whole.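 Treatment: one concentration, 48 hours, 96-well format. Scoring: percent growth, with anything below 10 considered active.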 Activity calls are given as the source filed them.
Tests used:
Assay in all cases: NCI-60 one-dose screen, 48 h (100 = growth as untreated, 0 = no growth, -100 = all killed)
Details in all cases: 10 µM
NCI-H23 lung = tested on: NCI-H23 lung
NCI-H226 lung = tested on: NCI-H226 lung
NCI-H322M lung = tested on: NCI-H322M lung
HOP-62 NSCLC = tested on: HOP-62 NSCLC
NCI-H460 lung = tested on: NCI-H460 lung
HOP-92 NSCLC = tested on: HOP-92 NSCLC
NCI-H522 lung = tested on: NCI-H522 lung
A549/ATCC NSCLC = tested on: A549/ATCC NSCLC
786-0 renal = tested on: 786-0 renal
COLO 205 colon = tested on: COLO 205 colon
DU-145 prostate = tested on: DU-145 prostate
K-562 leukemia = tested on: K-562 leukemia
MALME-3M melanoma = tested on: MALME-3M melanoma
MDA-MB-231 breast = tested on: MDA-MB-231 breast
SF-268 CNS = tested on: SF-268 CNS
SF-295 CNS = tested on: SF-295 CNS
SF-539 CNS = tested on: SF-539 CNS
UACC-257 melanoma = tested on: UACC-257 melanoma
M14 melanoma = tested on: M14 melanoma

Measured: growth

CN1CCN(Cc2ccc(C(=O)Nc3cccc(Nc4ccc5c(O)cccc5n4)c3)cc2C(F)(F)F)CC1
active: NCI-H23 lung -69.8% | NCI-H322M lung -18.6% | HOP-62 NSCLC -47.2% | NCI-H460 lung -18.5% | HOP-92 NSCLC -37.3% | NCI-H522 lung -83.9% | A549/ATCC NSCLC -14.2% | 786-0 renal -55.9% | COLO 205 colon -78.6% | DU-145 prostate -1.97% | K-562 leukemia 8.33% | MALME-3M melanoma -95.9% | MDA-MB-231 breast -59.5% | SF-268 CNS 2.2% | SF-295 CNS -69.3% | SF-539 CNS -91.5% | UACC-257 melanoma -78.7% | M14 melanoma -87.3%
inactive: NCI-H226 lung 41.3%

Cc1ccc2nc(COc3ccc(C(=O)NNC(=S)NCCc4ccccc4)cc3)[nH]c2c1
active: HOP-92 NSCLC 9.55% | SF-539 CNS -1.98%
inactive: NCI-H23 lung 17.2% | NCI-H226 lung 47.2% | NCI-H322M lung 51.7% | HOP-62 NSCLC 42.4% | NCI-H460 lung 60.4% | NCI-H522 lung 55% | A549/ATCC NSCLC 104% | 786-0 renal 61% | COLO 205 colon 144% | DU-145 prostate 98.9% | K-562 leukemia 85.7% | MALME-3M melanoma 64.8% | MDA-MB-231 breast 29.6% | SF-268 CNS 33.6% | SF-295 CNS 79.3% | UACC-257 melanoma 103% | M14 melanoma 106%

O=c1[nH]c2ccccc2cc1CSc1ccc(Nc2nccc(-c3ccc4c(c3)OCO4)n2)cc1
inactive: NCI-H23 lung 86.1% | NCI-H226 lung 74% | NCI-H322M lung 97.7% | HOP-62 NSCLC 84% | NCI-H460 lung 83.1% | HOP-92 NSCLC 78.6% | NCI-H522 lung 96.9% | A549/ATCC NSCLC 76.7% | 786-0 renal 84.7% | COLO 205 colon 71.6% | DU-145 prostate 77.5% | K-562 leukemia 87.6% | MALME-3M melanoma 55.2% | MDA-MB-231 breast 78.6% | SF-268 CNS 71.6% | SF-295 CNS 101% | UACC-257 melanoma 105% | M14 melanoma 82.4%
active: SF-539 CNS 9.95%

CCCn1c(=O)c2[nH]c(-c3ccc(OCc4nc5ccc(C)cc5[nH]4)cc3)nc2n(CCC)c1=O
inactive: NCI-H23 lung 25.3% | NCI-H322M lung 40.3% | NCI-H460 lung 13% | NCI-H522 lung 36.7% | A549/ATCC NSCLC 62.7% | COLO 205 colon 91.3% | DU-145 prostate 61.8% | K-562 leukemia 28.3% | SF-268 CNS 66.4% | SF-295 CNS 12.6% | UACC-257 melanoma 65.5% | M14 melanoma 59.7%
active: NCI-H226 lung -55% | HOP-62 NSCLC -17.3% | HOP-92 NSCLC -43.2% | 786-0 renal -75.2% | MALME-3M melanoma -69% | MDA-MB-231 breast -50.7% | SF-539 CNS -84.2%

COc1ccc(C2N(c3ccc(Br)cc3)N=C(C(C)=O)N2[C@H]2[C@H](OC(C)=O)O[C@H](COC(C)=O)[C@@H](OC(C)=O)[C@@H]2OC(C)=O)cc1 (stereo not given in full)
inactive: NCI-H23 lung 75.4% | NCI-H226 lung 69.6% | NCI-H322M lung 73.7% | HOP-62 NSCLC 92% | NCI-H460 lung 52.1% | HOP-92 NSCLC 79.2% | NCI-H522 lung 48.1% | A549/ATCC NSCLC 66.1% | 786-0 renal 92.6% | COLO 205 colon 88.1% | DU-145 prostate 85.7% | K-562 leukemia 65% | MALME-3M melanoma 93.4% | MDA-MB-231 breast 72.1% | SF-268 CNS 74.9% | SF-295 CNS 64.1% | SF-539 CNS 80.7% | UACC-257 melanoma 89.9% | M14 melanoma 81.5%

Cc1noc2c(Cc3ccccc3)nn(CC(=O)N/N=C/c3ccc(F)cc3)c(=O)c12
active: HOP-92 NSCLC -12.7% | 786-0 renal -2.13% | MALME-3M melanoma -1.4%
inactive: NCI-H23 lung 78.4% | NCI-H226 lung 29% | NCI-H322M lung 84.6% | HOP-62 NSCLC 14.7% | NCI-H460 lung 28.9% | NCI-H522 lung 85.8% | A549/ATCC NSCLC 45.3% | COLO 205 colon 72.5% | DU-145 prostate 65.2% | K-562 leukemia 96.7% | MDA-MB-231 breast 44.3% | SF-268 CNS 62.6% | SF-295 CNS 25.9% | SF-539 CNS 66.9% | UACC-257 melanoma 67.4% | M14 melanoma 66.1%

O=C(CSc1nnc(-c2c[nH]c3ccccc23)n1-c1ccccc1)c1ccc(Br)cc1
inactive: NCI-H23 lung 54% | NCI-H226 lung 39.1% | NCI-H322M lung 45.7% | HOP-62 NSCLC 73.6% | NCI-H460 lung 34.5% | HOP-92 NSCLC 28.1% | NCI-H522 lung 46.3% | A549/ATCC NSCLC 29.9% | 786-0 renal 82.4% | COLO 205 colon 13.5% | DU-145 prostate 58.5% | K-562 leukemia 82% | MALME-3M melanoma 71% | MDA-MB-231 breast 66% | SF-268 CNS 49.1% | SF-295 CNS 33.7% | SF-539 CNS 62% | UACC-257 melanoma 52.6% | M14 melanoma 51%

CN(C)c1nc(NCCNS(=O)(=O)c2ccc(C(=O)/C=C/c3ccccc3)cc2)nc(Nc2ccc(F)cc2)n1
active: HOP-92 NSCLC -12.1% | 786-0 renal -20.6% | M14 melanoma 5.05%
inactive: NCI-H23 lung 28.8% | NCI-H226 lung 27.8% | NCI-H322M lung 44.1% | HOP-62 NSCLC 61.1% | NCI-H460 lung 14.9% | NCI-H522 lung 61.6% | A549/ATCC NSCLC 45.4% | COLO 205 colon 54% | DU-145 prostate 26.3% | K-562 leukemia 10.8% | MALME-3M melanoma 36.5% | MDA-MB-231 breast 17.7% | SF-268 CNS 32.4% | SF-295 CNS 23.1% | SF-539 CNS 26.7% | UACC-257 melanoma 54.8%

CCOC(=O)c1c(CSc2ccccc2)n(C)c2cc(CN(C)C)c(O)c(CN(C)C)c12
inactive: NCI-H23 lung 33.8% | NCI-H226 lung 46.6% | NCI-H322M lung 47.7% | HOP-62 NSCLC 72.2% | NCI-H460 lung 34.6% | HOP-92 NSCLC 32.5% | NCI-H522 lung 62.4% | A549/ATCC NSCLC 49.6% | 786-0 renal 45.3% | DU-145 prostate 60.8% | K-562 leukemia 19.7% | MDA-MB-231 breast 16% | SF-268 CNS 71.3% | SF-295 CNS 46.9% | SF-539 CNS 50.5% | UACC-257 melanoma 54.3% | M14 melanoma 47.6%
active: COLO 205 colon -37.8% | MALME-3M melanoma -15.3%

O=C(Nc1cccc(C(F)(F)F)c1)c1cncc(C#Cc2cnc3cccnn23)c1
inactive: NCI-H23 lung 12.7% | NCI-H226 lung 27.1% | NCI-H322M lung 71.6% | HOP-62 NSCLC 33.7% | NCI-H460 lung 70.7% | NCI-H522 lung 54.9% | A549/ATCC NSCLC 63% | 786-0 renal 40.1% | COLO 205 colon 82.3% | DU-145 prostate 22.6% | MALME-3M melanoma 28% | MDA-MB-231 breast 27.9% | SF-268 CNS 46.4% | SF-295 CNS 63.5% | SF-539 CNS 31.9% | UACC-257 melanoma 83.6% | M14 melanoma 35.5%
active: HOP-92 NSCLC 7.14% | K-562 leukemia 8.07%

O=C(Nc1nc2ccccc2s1)c1ccc(Br)cc1
inactive: NCI-H23 lung 74% | NCI-H226 lung 67.4% | NCI-H322M lung 83.4% | HOP-62 NSCLC 101% | NCI-H460 lung 81.6% | HOP-92 NSCLC 100% | NCI-H522 lung 75.3% | A549/ATCC NSCLC 84.9% | 786-0 renal 99.6% | COLO 205 colon 107% | DU-145 prostate 97.2% | K-562 leukemia 64.1% | MALME-3M melanoma 85.2% | MDA-MB-231 breast 93.4% | SF-268 CNS 112% | SF-295 CNS 67.3% | SF-539 CNS 92.8% | UACC-257 melanoma 85% | M14 melanoma 96%

O=C1c2ccccc2C(=O)c2c1c(C(=O)c1ccc(Cl)cc1)n1c2ccc2c3ccccc3ccc21
inactive: NCI-H23 lung 96% | NCI-H226 lung 103% | NCI-H322M lung 113% | HOP-62 NSCLC 92.5% | NCI-H460 lung 109% | HOP-92 NSCLC 98.6% | NCI-H522 lung 93.5% | A549/ATCC NSCLC 102% | 786-0 renal 110% | COLO 205 colon 128% | DU-145 prostate 108% | K-562 leukemia 106% | MALME-3M melanoma 101% | MDA-MB-231 breast 89.9% | SF-268 CNS 105% | SF-295 CNS 99.1% | SF-539 CNS 88.5% | UACC-257 melanoma 107% | M14 melanoma 107%

Cc1noc2c(Cc3ccc([N+](=O)[O-])cc3)nn(CC(=O)N/N=C/c3ccc(Cl)cc3)c(=O)c12
inactive: NCI-H23 lung 57.9% | NCI-H322M lung 62.5% | HOP-62 NSCLC 16.9% | NCI-H460 lung 46.2% | NCI-H522 lung 69.5% | A549/ATCC NSCLC 40.1% | COLO 205 colon 79.3% | DU-145 prostate 61.6% | K-562 leukemia 72.8% | MALME-3M melanoma 36.9% | SF-268 CNS 23.5% | SF-295 CNS 70.1% | UACC-257 melanoma 81% | M14 melanoma 68.1%
active: NCI-H226 lung 8.93% | HOP-92 NSCLC -20.2% | 786-0 renal -19.5% | MDA-MB-231 breast 4.43% | SF-539 CNS 8.2%

CCCn1c(=O)c2[nH]c(-c3ccc(OCc4nc5ccccc5[nH]4)cc3)nc2n(CCC)c1=O
inactive: NCI-H23 lung 32.5% | NCI-H322M lung 59.7% | HOP-62 NSCLC 22.2% | NCI-H522 lung 20.9% | A549/ATCC NSCLC 38.6% | COLO 205 colon 89.1% | DU-145 prostate 54% | K-562 leukemia 76% | SF-268 CNS 38% | SF-295 CNS 37.4% | UACC-257 melanoma 82.3% | M14 melanoma 73.7%
active: NCI-H226 lung -30.3% | NCI-H460 lung 6.69% | HOP-92 NSCLC -6.45% | 786-0 renal -48.5% | MALME-3M melanoma -36.4% | MDA-MB-231 breast -42.6% | SF-539 CNS -44.3%

Cc1ccc2nc(-c3ccc(-c4nnc(SCC(=O)Nc5ccc(Br)cc5)o4)cc3)[nH]c2c1
active: K-562 leukemia 7.89%
inactive: NCI-H23 lung 50.3% | NCI-H226 lung 62.1% | NCI-H322M lung 80.7% | HOP-62 NSCLC 72.9% | NCI-H460 lung 14.4% | HOP-92 NSCLC 91.9% | NCI-H522 lung 62.6% | A549/ATCC NSCLC 89.5% | 786-0 renal 84.6% | COLO 205 colon 87.3% | DU-145 prostate 82.9% | MALME-3M melanoma 87.1% | MDA-MB-231 breast 77.9% | SF-268 CNS 80.6% | SF-295 CNS 63.8% | SF-539 CNS 68.3% | UACC-257 melanoma 96.5% | M14 melanoma 66.6%

From PubChem BioAssay (NCI)
